Data published in PubChem BioAssay (NCI).
The panel holds about 83,000 compounds, 20% with a hit somewhere; the sample as a whole holds those more often.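 In brief: 96-well plates, 48 h treatment, single concentration, percent growth endpoint.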 Calls of active or inactive are those of the source. How the source made its calls: active means growth percent below 10; inactive means the rest.

Each compound was assayed on SK-MEL-28 melanoma (assay: NCI-60 one-dose screen, 48 h (100 = growth as untreated, 0 = no growth, -100 = all killed)). Settings: 10 µM.

SMILES | growth
COc1nc2c(c(=O)n1C)N=C1c3ccccc3C(=O)C1C(c1ccccc1)N2 (configuration not stated) | 90.5% (inactive)
CC1=C(CC(=O)c2cccc([N+](=O)[O-])c2)C(=O)c2ccccc2C1=O | -89.9% (active)
O=C(Nc1ccc(-c2nc3cc4ccccc4cc3[nH]2)cc1)c1cccc(Br)c1 | 41.8% (inactive)

What follows are compounds tested on SK-MEL-2 melanoma in the same assay as above. Settings: 10 µM unless noted.

SMILES | growth
CCOc1ccccc1CN1CCc2nc3cc(C(C)(C)C)[nH]n3c(=O)c2C1 | 98.3% (inactive)
COc1ccc2sc(N(Cc3cccnc3)C(=O)c3ccc(C#N)cc3)nc2c1 | 109% (inactive)
COc1cc(/C=C2\CN(S(=O)(=O)c3ccccc3)C/C(=C\c3cc(CN4CCCC4)c(O)c(OC)c3)C2=O)cc(CN2CCCC2)c1O | -0.727% (active)
Cc1c(C(=O)OCCO)cc(-c2ccc(Cl)cc2)n1-c1ccc(Cl)cc1Cl | 95.9% (inactive)
CC(=O)n1cc(-c2c[nH]c3ccccc23)c(-c2ccc(Cl)cc2)n1 | 97.6% (inactive)
COc1cc(C=C2C(=O)N(C)C(=O)N(C)C2=O)cc(CN2CCCCC2)c1O | 102% (inactive)
O=C(CSc1nc2ccccc2c(=O)n1-c1ccccc1)Nc1ccc(C(=O)/C=C/c2ccc(Cl)cc2)cc1 | 99.9% (inactive)
CCCCN1CCN(c2ccc3nc(-c4ccc5nc(-c6ccc(OC)c(OC)c6)[nH]c5c4)[nH]c3c2)CC1 | -51.2% (active)
CC(C)(C)c1ccc(C2CC(=O)C3=C(C2)Nc2ccccc2N(C(=O)c2ccccc2Cl)C3c2ccc(F)cc2)cc1 (configuration not stated) | -11.5% (active)
CCOC(=O)c1sc(-c2ccc(OS(=O)(=O)c3ccc(Br)s3)c(C=O)c2)nc1C | 11.3% (inactive)
CC(=O)Nc1nc2c(s1)CCc1c-2cn(S(=O)(=O)c2ccccc2)c1-c1ccccc1 | 94.5% (inactive)
Clc1ccc(Oc2ccc(Nc3ncnc4onc(-c5ccccc5)c34)cc2)c(Cl)c1 | 104% (inactive)
CCN1C(=O)N(CC)C2Nn3c(s/c(=C\c4ccccc4F)c3=O)=NC21 (configuration not stated) | 52.8% (inactive)
CCCCC1COc2cccc3c2N1C=C/C3=C\C(=O)N(C)c1ccccc1 (configuration not stated) | 71.1% (inactive)
COC(=O)/C(=C\c1c(-c2ccccc2)[nH]c2ccccc12)S(C)(=O)=O | 39.1% (inactive)
COC(=O)c1c2c(c(C)[n+]([O-])c1C)C(=O)C=C(NCc1ccccc1)C2=O | -29.6% (active)
c1ccc(CNc2nc(Nc3ccccc3)nc3ccccc23)cc1 | 21.8% (inactive)
COc1ccc(/C=C/C(=O)c2c(C)nc3ccccc3c2/C=C/c2ccccc2)cc1O | 66.8% (inactive)
COc1ccc(OC)c(NC(=O)/C(C#N)=C/c2ccco2)c1 | 87.1% (inactive)
COC(=O)/C(CCC=C(C)C)=C1\[C@@H](OC(C)=O)C[C@@]2(C)[C@H]1C[C@@H](O)[C@H]1[C@@]3(C)CC[C@H](NCCCNCCCCNCCCN)[C@@H](C)[C@@H]3CC[C@@]12C | 98.1% (inactive)

SMILES | growth
O=C1c2cc(Br)ccc2Oc2cc([N+](=O)[O-])ccc2N1c1ccc(I)cc1F | 101% (inactive)
O=C(Nc1ccc(Br)cc1F)c1cc(I)ccc1O | -26.7% (active)
COc1ccc(-c2cn3c(C(=O)Nc4ccccc4Cl)c(-c4ccccc4)c4c3n2CCCC4)cc1 | 104% (inactive)
CSc1nc2c(c(=O)[nH]1)N=C1c3ccccc3C(=O)C1C(c1ccccc1)N2 (configuration not stated) | 59% (inactive)
O=c1[nH]nnc2c1ncn2C1OC(CO)C(O)C1O (configuration not stated) | 6% (active)
O=Cc1c(OCc2cnnn2CC(=O)Nc2ccc(Cl)cc2)ccc2ccccc12 | 102% (inactive)
O=C(c1nc2ccccc2[nH]1)C1[C@@H](c2cccc(O)c2)C2CC3CCCCC3N2[C@@]12C(=O)Nc1cc(Cl)ccc12 (some centres not stated) | 60.2% (inactive)
Nc1nc(N)c2c(n1)NC1(C=C(O)c3ccccc31)C1=C(N2)c2ccccc2C1=O (configuration not stated) | 112% (inactive)
COc1ccc(/C(C#N)=C/c2nc3c(N4CCOCC4)nc(Cl)nc3n2C)cc1OC | 42.7% (inactive)
COc1cccc2c1C=C1CCCCC3=Cc4c(OC)cccc4OC13O2 | 48.6% (inactive)
COc1ccc(/C=C/C(=O)c2ccc(Nc3nc(NCCO)nc(Nc4ccc(Cl)cc4)n3)cc2)cc1 | 98.1% (inactive)
O=NN(C(=O)NC1CCC(C(=O)O)CC1)C1CCC(C(=O)O)CC1 (configuration not stated) | 122% (inactive)
CN1CCN(Cc2ccc(NC(=O)c3cncc(C#Cc4nc(N)nc5[nH]ncc45)c3)cc2C(F)(F)F)CC1 | 92.4% (inactive)
Nc1nc(-c2cnccn2)nn1-c1nc2ccccc2s1 | 99.5% (inactive)
CCOC(=O)c1cc2c(n1Cc1cc(OC)cc(OC)c1)-c1oncc1CCC2 | 41.8% (inactive)
CCOC(=O)c1c(Cl)c2c(n1Cc1ccccc1)-c1oncc1CCC2 | 52.7% (inactive)
COc1nc2c(c(=O)n1C)N=C1c3ccccc3C(=O)C1C(c1ccccc1)N2 (configuration not stated) | 81.2% (inactive)
CC1=C(CC(=O)c2cccc([N+](=O)[O-])c2)C(=O)c2ccccc2C1=O | -36.2% (active)
O=C(Nc1ccc(-c2nc3cc4ccccc4cc3[nH]2)cc1)c1cccc(Br)c1 | 49.4% (inactive)
